Screening data: PubChem BioAssay, National Center for Advancing Translational Sciences (NCATS)
FBPA coupling cs: inhibits coupling enzyme system, counter-screen for aldolase hits. coupling enzyme system counterscreen, AmpLite Red fluorescence. activity change, negative = inhibition, % at 58.2 µM, hits read low. 0.67% of 290,000 active. AID 2472; in the data active = activity change below about -30%
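Activity here indicates interference with the coupling reaction, not aldolase inhibition. Compounds at 57.5 uM final met coupling enzymes for 10 min at RT; substrate and AmpLite Red detection followed, with a 525/598 nm fluorescence read after 20 min.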
Tau fibril ThT: inhibitors of human tau fibril formation, thioflavin T binding; P10636; recombinant tau K18 P301L, heparin-induced fibrillization, ThT fluorescence; Potency, µM (series often up to 57.4 µM), inactives show at the highest dose activity, negative = inhibition, usual class: inhibitors; 2.1% of 270,000 active; AID 1460; also: potency is read from the fitted curve at half-maximal effect; nearly all actives have a fitted effect of over 55% in size
Target sequence (P10636 561-689 P618L limits assumed): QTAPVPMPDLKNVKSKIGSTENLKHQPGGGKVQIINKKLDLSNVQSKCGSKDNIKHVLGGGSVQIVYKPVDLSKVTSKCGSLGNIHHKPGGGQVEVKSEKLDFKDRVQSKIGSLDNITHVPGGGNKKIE
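Heparin-induced (20 uM) aggregation of recombinant human K18 P301L tau, 15 uM unlabeled with 0.24 uM labeled, pH 7 acetate buffer, 6 hr at 37 C with compound. Fibrils quantified by 30 uM ThT fluorescence after 1 hr ambient incubation.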
JMJD2E inh: inhibitors of human JMJD2E histone demethylase; B2RXH2; JMJD2E catalytic domain, FDH-coupled NADH fluorescence (FDH is formaldehyde dehydrogenase); Potency, µM (titrated, usually from 57.1 µM), for inactives: at the highest dose activity change, negative = inhibition, usual class: inhibitors; 1.6% of 230,000 active; AID 2147; active = well fitted inhibition curve with a large enough effect, not every such curve was filed as active; inconclusive = small, poorly fitted or top-dose-only effect, or another doubt; inactive = no such curve, though single readings can be large or run the other way;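 also: potency is read from the fitted curve at half-maximal effect; 0% = wells with enzyme and -100% = buffer wells without enzyme; nearly all actives have a fitted effect of over 50% in size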
Target sequence (B2RXH2 1-337 limits assumed): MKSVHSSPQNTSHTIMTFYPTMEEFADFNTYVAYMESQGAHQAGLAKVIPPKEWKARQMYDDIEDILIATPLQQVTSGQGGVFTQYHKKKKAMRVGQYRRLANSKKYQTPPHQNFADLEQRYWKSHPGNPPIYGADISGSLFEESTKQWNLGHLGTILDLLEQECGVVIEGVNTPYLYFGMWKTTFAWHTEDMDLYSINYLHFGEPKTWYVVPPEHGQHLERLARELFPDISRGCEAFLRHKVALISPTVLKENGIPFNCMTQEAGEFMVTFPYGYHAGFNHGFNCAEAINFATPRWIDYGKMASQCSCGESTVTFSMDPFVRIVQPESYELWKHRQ
Tau fluor cs: counter-screen for tau fibril formation inhibitors | tau K18 P301L (four-repeat tau fragment) Alexa594 fluorescence, heparin fibrillization | Potency, µM (series often up to 57.7 µM), inactives show at the top dose activity change, negative = decrease | 0.93% of 280,000 active; also: potency is read from the fitted curve at half-maximal effect; nearly all actives have a fitted effect of over 55% in size
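Human K18 P301L tau (15 uM unlabeled plus 0.24 uM Alexa 594-labeled, final) in 100 mM sodium acetate pH 7 was mixed with compound and 20 uM heparin and incubated 6 hr at 37 C.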
Sfp PPTase inh: Sfp phosphopantetheinyl transferase inhibition | Biochemical Sfp PPTase activity, qHTS | 3.5% of 310,000 active | AID 1490 | Potency, µM, without a hit: largest response in the series, negative = inhibition, most hits filed as inhibitors | Q9F4F7;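 also: the enzyme is Sfp with the accession as filed and its product quenches rhodamine fluorescence; potency is read from the fitted curve at half-maximal effect; 0% = enzyme reaction without inhibitor and -100% = no enzyme wells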
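Reaction rates are the 30-min fluorescence difference (ex 525, em 598 nm) in wells containing 15 nM Sfp, 5 uM rhodamine-CoA and 12.5 uM BHQ-2-YbbR at pH 7.6 with 10 mM MgCl2.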
Tau FP inhib: inhibitors of human tau fibril formation | Potency, µM (highest dose often 57.7 µM), for the others: at the top dose activity, negative = inhibition, usual class: inhibitors | 0.39% of 280,000 active | P10636 | K18 P301L tau heparin fibrillization, Alexa594 FP, 6 h; also: potency is read from the fitted curve at half-maximal effect; nearly all actives have a fitted effect of over 55% in size
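Quantitative HTS format: compounds meet 15 uM recombinant K18 P301L tau and Alexa 594-tau tracer in 100 mM sodium acetate pH 7; 20 uM heparin triggers fibrillization at 37 C over 6 hr; FP gives the signal.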
* = called active by the depositor; ? = inconclusive; . = not tested or not shown; [ ] = dose if it differs, or a comment. Sampled rows, rich in hits. Any-hit rate of the full collection: about 5.3%. Unless noted, calls follow the shape of the dose curve; as a rule, active = well fitted curve in the direction sought with a large enough effect; inconclusive = small, poorly fitted or top-dose-only effect, or another doubt; inactive = no such curve, though single readings can be large; an effect the other way counts as inactive or inconclusive. Unless noted, % is scaled to controls: 0 for no effect and ±100 for the full control effect.

SMILES	FBPA coupling cs	Tau fibril ThT	JMJD2E inh	Tau fluor cs	Sfp PPTase inh	Tau FP inhib
CCCCN(CCCC)C(=O)c1sc2nc(N3CCOCC3)c3c(c2c1N)CCCC3	-2.9	?	?	?	11.2µM*	?
N#Cc1ccc(CN2CCC3(CC2)CCN(S(=O)(=O)c2ccccc2)CC3)cc1	-5.6	.	.	.	8.5%	.
O=C(O)/C=C/c1cn(-c2ccccc2)nc1-c1cccc([N+](=O)[O-])c1	-2.1	?	-4.1%	-16.2%	11.3%	5.4%
CCN(CC)S(=O)(=O)c1ccc(N=N/C(C(C)=O)=C(/C)O)cc1	-0.2	-11.8%	-1.1%	-9.5%	6.7%	3.2%
CCC1CCCCN1S(=O)(=O)c1ccc(NC(=O)c2nc(S(C)(=O)=O)ncc2Cl)cc1 (centres undefined)	0.0	.	.	.	25.1µM*	.
CC(C)N=C1NN=C(c2ccc(F)cc2)CS1	-1.9	?	-14.0%	-10.5%	56.2µM*	-12.5%
O=c1c2[nH]c3ccccc3c2ncn1CCC1=CCCCC1	-0.2	?	-19.3%	-13.3%	26.5%	-6.9%
Cn1cc(-c2nc3cncnc3n(CCN)c2=O)c2ccccc21	-10.4	.	.	.	-6.6%	.
Cc1nc2ccc(C(=O)N/N=C/c3cc([N+](=O)[O-])ccc3O)cc2[nH]1	0.9	?	35.5µM*	-22.6%	-12.9%	10.4%
COC(=O)N[C@@H](c1cccc(C)c1)C(C(C)=O)C(=O)OC (some centres undefined)	2.7	-9.8%	-2.6%	-9.8%	-6.7%	-4.6%
COc1ccc(CNc2ncnc3c2[nH]c2ccccc23)cc1	-1.0	?	?	20µM*[quencher]	-24.4%	-0.5%
CC(=Nc1ccccc1O)c1sc2ccccc2c1O	-7.0	5.01µM*	?	28.2µM*[quencher]	-6.2%	17.7%
Cn1nc([N+](=O)[O-])c(C(C#N)c2nc3ccccc3n2C)c(Cl)c1=O (centres undefined)	-2.3	15.8µM*	-11.3%	?	8.9%	-4.6%
CCOC(=O)CC(=O)CSc1[nH]c(=O)cc(C)c1C#N	5.7	-7.2%	-15.6%	-0.3%	50.1µM*	1.4%
Cc1cc(C2C(C#N)=C(N)SC(N)=C2C#N)c(C)s1	-13.6	?	-8.7%	-19.2%	?	-6.3%
CN(C)c1ccc(NC2=C(Cl)C(=O)c3ccccc3C2=O)cc1	-42.7*	7.94µM*	6.8%	3.55µM*[quencher]	?	14.1µM*
Nc1ccc2oc(-c3cccc4ccccc34)nc2c1	-1.3	?	-7.0%	15.8µM*[quencher]	-5.4%	7.3%
O=C(NC1CCCCC1)c1cccnc1C(=O)O	-15.1	-10.7%	?	-13.7%	79.4µM*	-3.8%
CCN1CC(CCN2CCOCC2)C(c2ccccc2)(c2ccccc2)C1=O (centres undefined)	.	.	.	.	2.1%	.
COc1ccc(/C=C2\SC(=O)NC2=S)cc1OC	8.6	8.91µM*	-28.2%	-27.3%	25.1µM*	?
CNc1cccccc1=S	5.7	12.6µM*	25.1µM*	-29.3%	2.4%	?
O=C1CCCC(O)=C1Sc1ccccc1C(=O)O	6.2	6.8%	0.0%	9.7%	56.2µM*	4.6%
N#CC1=C(N)NC(=S)C(C(N)=O)C1c1ccc([N+](=O)[O-])cc1 (centres undefined)	5.5	?	?	-6.0%	1µM*	?
CC(C)(C)OC(=O)N1CCC(c2c(C(=O)N3CCC(c4ccccc4)C3)cnn2-c2cccc(Cl)c2)CC1 (centres undefined)	.	?	.	-19.5%	.	-0.6%
CCOC(=O)/C(=C/c1c[nH]c2ccccc12)NC(C)=O	1.2	?	-4.3%	-9.2%	4.6%	-5.2%
SMILES	FBPA coupling cs	Tau fibril ThT	JMJD2E inh	Tau fluor cs	Sfp PPTase inh	Tau FP inhib
CCOc1ccccc1N(C)C(=O)c1sc2nc3n(c(=O)c2c1C)CCCC3	.	?	.	-9.2%	.	?
O=C(CCc1ccccc1)N1CCc2c([nH]c3ccccc23)C1c1ccc(F)cc1 (centres undefined)	.	-4.9%	.	-16.3%	.	-4.7%
NCCC[C@@H](CC(=O)N[C@@H]1CCCC[C@H]1C(=O)N[C@H](CC(=O)N[C@@H](CCC(=O)O)CC(=O)O)Cc1ccccc1)NC(=O)C[C@H](Cc1ccccc1)NC(=O)[C@@H]1CCCC[C@H]1N	0.0	-0.7%	0.0%	-0.8%	15.1%	-2.7%
C[C@@]12CCC3c4ccc(OC5C=CC(c6ccccc6)OC5CO)cc4CCC3C1CCC2=O (some centres undefined)	-1.0	?	.	-10.5%[11.6 µM]	-14.7%	2.9%[11.6 µM]
C=CCC(O)CC1C2C(CC(O)CC=C)C3C1C3C2OC(C)(C)C (centres undefined)	0.5	-13.8%[11.5 µM]	.	-16.5%[11.6 µM]	1.4%	-1.1%[11.6 µM]
Fc1ccc(-[n+]2nc(Nc3ccccc3)sc2-c2c3ccccc3cc3ccccc23)cc1	-30.7*	.	.	.	44.7µM*	.
COC(=O)C1=C(C)N(Cc2ccccc2)C(=NCc2cccc(Cl)c2)N[C@H]1c1cccc(F)c1	-3.8	.	.	.	56.2µM*	.
Cc1ccc(-c2nc(N)s[n+]2-c2ccccc2)cc1	-0.6	3.2%	0.9%	6.2%	?	-0.8%
Nc1nc2ncc(=O)[nH]c2c(=O)[nH]1	5.2	?	?	-11.8%	-19.4%	-5.8%
Clc1ccccc1C1Nc2cccc3cccc(c23)N1	-5.4	.	.	.	-28.8%	.
CC(C)C1C(=O)N(S(C)(=O)=O)[C@H]2CCN(C(=O)/C=C/CN3CCCCC3)[C@@H]12 (some centres undefined)	1.3	.	.	.	-1.9%	.
CCS(=O)(=O)N1CCC2(CC1)OC(=O)C(C)=C2C(=O)NCc1ccccc1C	.	3.0%	.	-4.5%	.	0.4%
O=C(COC(=O)c1cccc2ccccc12)Nc1ncc(C(F)(F)F)cc1Cl	0.7	-6.8%	?	-14.1%	-1.0%	-1.9%
COc1ccccc1NS(=O)(=O)c1cc([N+](=O)[O-])ccc1N/N=C/c1c[nH]c2ccccc12	-10.1	2.82µM*	0.9%	-78.0%	-8.9%	3.8%
